For 4 compounds, outcome and AC50 results are on record in PubChem BioAssay (EPA / NIEHS).

Test [1] deals with Paired box protein Pax-6 (Homo sapiens) (UniProt P26367). Briefly: ATG_Pax6_CIS: Attagene CIS-FACTORIAL HepG2 Assay for human Paired Box 6 (PAX6) (AID 2282956). The following applies: HepG2 CIS-FACTORIAL PAX6 reporter transcription, RNA readout; actives raise or lower the signal. The method in brief:
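Fluorescent RT-PCR products separated by capillary electrophoresis report PAX6-linked promoter mRNA in HepG2 cells 24 h post-dose. Curves fitted bidirectionally, DMSO as negative control.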

Test [2] is described as follows: ATG_PXRE_CIS: Attagene CIS-FACTORIAL HepG2 Assay for human Pregnane X Receptor Element (PXRE) (AID 2282957). The note with it: HepG2 Attagene CIS-FACTORIAL PXRE reporter, mRNA; actives raise or lower the signal. The essentials: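 Reporter transcripts under endogenous PXR-responsive cis-regulation quantified from total RNA of transfected HepG2 cells 24 h post-dosing, via RT-PCR with fluorescent primer extension and capillary electrophoresis. Gain or loss of signal fitted against DMSO baseline.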

Test [3] in a line: ATG_PPRE_CIS: Attagene CIS-FACTORIAL HepG2 Assay for human Peroxisome Proliferator-activated Response Element (PPRE) (AID 2282958). The following applies: HepG2 PPRE cis-element reporter, Attagene transcription factor profiling; actives raise or lower the signal. The method in brief: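 PPRE activity in HepG2: transient cis-reporter transfection, 24 h compound incubation, reporter mRNA by RT-PCR and CE fluorescence; gain/loss fitted against DMSO.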

The nature of test [4]: ATG_RORE_CIS: Attagene CIS-FACTORIAL HepG2 Assay for human RAR-related Orphan Receptor Element (RORE) (AID 2282959). The note with it: HepG2 Attagene cis-factorial RORE reporter, mRNA; actives raise or lower the signal. The method in brief: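 A 24-hour exposure of transfected HepG2 hepatoma cells precedes RNA isolation and reporter RT-PCR. Labeled products are digested with HpaI and resolved by capillary electrophoresis, with gain or loss of signal scored relative to DMSO.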

The nature of test [5]: ATG_Sox_CIS: Attagene CIS-FACTORIAL HepG2 Assay for human SRY-box transcription factor (SOX) (AID 2282960). The note with it: HepG2 Attagene cis-factorial SOX reporter, mRNA; actives raise or lower the signal. The method in brief:
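HepG2, cis reporter units, 24 h exposure. Reporter mRNA: RT-PCR → FAM labelling → HpaI → CE fluorescence. Bidirectional fit vs DMSO.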

Test [6] addresses Transcription factor Sp1 (Homo sapiens) (UniProt P08047). Briefly: ATG_Sp1_CIS: Attagene CIS-FACTORIAL HepG2 Assay for human Specificity Protein 1 (Sp1) (AID 2282961). The following applies: HepG2 Sp1 cis-reporter transcription, actives raise or lower the signal. The essentials: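 Liver-derived HepG2 cells, cis-element reporter library, 24 h treatment; RNA isolated, cDNA amplified with reporter-specific primers, FAM-labeled fragments sized on capillary analyzer. DMSO baseline, bidirectional curve fit.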

Test [7] in a line: ATG_SREBP_CIS: Attagene CIS-FACTORIAL HepG2 Assay for human Sterol Regulatory Element Binding (SREBP) (AID 2282962). The note with it: HepG2 Attagene cis-factorial SREBP reporter, mRNA; actives raise or lower the signal. The essentials: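 Endogenous factor activity is measured in HepG2 through multiplexed reporter units under cis-element control. Following a 24 h incubation, reporter transcripts are reverse-transcribed, PCR-amplified and sized by capillary electrophoresis; activity is fitted in both directions relative to DMSO.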

The target of test [8] is Signal transducer and activator of transcription 3 (Homo sapiens) (UniProt P40763). In words: ATG_STAT3_CIS: Attagene CIS-FACTORIAL HepG2 Assay for human Signal Transducer and Activator of Transcription 3 (STAT3) (AID 2282963). The following applies: HepG2, Attagene cis-factorial STAT3 reporter transcription; actives raise or lower the signal. The essentials:
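Fluorescence intensity of 6-FAM-labelled reporter fragments, separated by capillary electrophoresis after RT-PCR, gave the signal. Cells were HepG2 transfected with cis-element reporter units and treated 24 h; fitting was bidirectional relative to DMSO.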

A short description of test [9]: ATG_TA_CIS: Attagene CIS-FACTORIAL HepG2 Assay for human TA Basal Promoter (AID 2282964). The note with it: HepG2 Attagene CIS-factorial TA basal promoter reporter; actives raise or lower the signal. The essentials:
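Background internal-marker endpoint from a 52-component HepG2 cis-reporter panel. Cells treated 24 h; reporter transcripts quantified via RT-PCR and CE fluorescence against DMSO baseline.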

Test [10] is described as follows: ATG_TCF_b_cat_CIS: Attagene CIS-FACTORIAL HepG2 Assay for human T-Cell-Factor with beta-catenin (TCF/b-cat) (AID 2282965). The note with it: HepG2 TCF/beta-catenin cis-reporter transcription, actives raise or lower the signal. The method in brief: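 Cells of the HepG2 line carry transiently transfected reporter units whose promoters respond to endogenous factors. Twenty-four hours post-dosing, reporter mRNA induction is measured by fluorescent RT-PCR and capillary electrophoresis, with DMSO as baseline.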

The nature of test [11]: ATG_TAL_CIS: Attagene CIS-FACTORIAL HepG2 Assay for human TAL Basal Promoter (AID 2282966).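 Also: background control endpoint measuring basal TAL promoter reporter mRNA not a specific factor.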 The following applies: HepG2 Attagene cis-factorial TAL promoter reporter; actives raise or lower the signal. The method in brief: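 Background-control endpoint: basal TAL promoter reporter transcripts in transiently transfected HepG2, measured 24 h after dosing. Read-out by RT-PCR with fluorescent primer extension and capillary electrophoresis; gain or loss of signal fitted relative to DMSO.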

Test [12] can be described thus: ATG_TGFb_CIS: Attagene CIS-FACTORIAL HepG2 Assay for human Transforming Growth Factor (TGF) (AID 2282967). The following applies: HepG2 Attagene CIS TGFb reporter, mRNA transcription; actives raise or lower the signal. The essentials:
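Liver HepG2 line, cis-factorial reporter panel, 24 h dosing. Quantitation: RT-PCR products labeled with 6-FAM, cut with HpaI, resolved by capillary electrophoresis; DMSO-referenced bidirectional analysis.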

Test [13] is described as follows: ATG_VDRE_CIS: Attagene CIS-FACTORIAL HepG2 Assay for human Vitamin D Receptor Element (VDRE) (AID 2282968). The note with it: HepG2 VDRE cis-reporter transcription, actives raise or lower the signal. The method in brief: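 Compounds were applied for 24 h to HepG2 cells transfected with promoter-regulated reporter units. Total RNA was reverse-transcribed, and reporter amplicons were fluorescently labelled and sized by capillary electrophoresis.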

Test [14] has as its target Nuclear receptor subfamily 1 group I member 3 (Homo sapiens) (UniProt Q14994). Briefly: ATG_CAR_TRANS: Attagene TRANS-FACTORIAL HepG2 Assay for human Constitutive Androstane Receptor (CAR) (AID 2282969; active = hit-call score of the fitted dose curve at least 0.9, where 1 is the maximum;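 also: activators raise reporter mRNA above DMSO so AC50 marks induction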). The following applies: HepG2 Attagene TRANS-FACTORIAL CAR reporter. The essentials: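 Transiently transfected HepG2, multiplex TRANS reporters (CAR-Gal4 chimera driving GAL4-UAS reporter). 24 h dosing. Readout: reporter transcript by RT-PCR + capillary electrophoresis, fluorescence intensity; positive direction vs DMSO.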

Test [15] addresses Estrogen receptor (Homo sapiens) (UniProt P03372). In words: ATG_ERa_TRANS: Attagene TRANS-FACTORIAL HepG2 Assay for human Estrogen Receptor alpha (ERa) (AID 2282970; active = hit-call score of the fitted dose curve at least 0.9, where 1 is the maximum). The note with it: HepG2 Attagene TRANS ERa GAL4 reporter, mRNA. The essentials: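 Reporter transcripts were measured 24 h after dosing by RT-PCR with fluorescent primer extension and capillary electrophoresis. The system is transiently transfected HepG2 expressing exogenous NR-Gal4 chimeras driving GAL4-UAS reporters; DMSO is the baseline.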

Test [16] addresses X-box-binding protein 1 (Homo sapiens) (UniProt P17861). Briefly: ATG_Xbp1_CIS: Attagene CIS-FACTORIAL HepG2 Assay for human X-box Binding Protein 1 (XBP1) (AID 2282972). The note with it: HepG2 XBP1 cis-element reporter, Attagene multiplex; actives raise or lower the signal. The method in brief:
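Multiplexed cis-reporter readout in transfected HepG2 liver cells. Exposure lasted 24 hours. Activity in either direction was fitted against DMSO as negative control and baseline.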

Test [17] in a line: ATG_M_19_TRANS: Attagene TRANS-FACTORIAL HepG2 Assay for M19 Transcription Factor (Internal Marker) (AID 2282974; active = hit-call score of the fitted dose curve at least 0.9, where 1 is the maximum). The note with it: HepG2 Attagene TRANS-FACTORIAL M19 internal marker reporter. The essentials:
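Transfected HepG2 (GAL4-UAS MRTUs), 24 h compound, TriZol RNA, DNase-treated RT, reporter PCR, FAM label, HpaI digest, CE fluorescence; gain vs DMSO.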

Test [18] has as its target Steroid hormone receptor ERR1 (Homo sapiens) (UniProt P11474). In words: ATG_ERRa_TRANS: Attagene TRANS-FACTORIAL HepG2 Assay for human Estrogen-Related Receptor alpha (ERRa) (AID 2282971; active = hit-call score of the fitted dose curve at least 0.9, where 1 is the maximum). The following applies: HepG2 Attagene TRANS reporter, ERRa transactivation. The method in brief: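 Reporter transcripts from ERRa-Gal4 chimera activity measured in transiently transfected human HepG2 cells 24 hours after dosing, using RT-PCR with 6-FAM primer extension, HpaI digestion and capillary electrophoresis; DMSO is baseline.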

Test [19] has as its target Estrogen-related receptor gamma (Homo sapiens) (UniProt P62508). In words: ATG_ERRg_TRANS: Attagene TRANS-FACTORIAL HepG2 Assay for human Estrogen-Related Receptor gamma (ERRg) (AID 2282977; active = hit-call score of the fitted dose curve at least 0.9, where 1 is the maximum;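 also: hits increase reporter signal over DMSO so potencies reflect activators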). The note with it: HepG2 Attagene TRANS reporter, ERRg transactivation. The essentials:
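Exogenous NR-Gal4 chimera activity measured as reporter transcript induction after 24 h in transiently transfected HepG2 cells. RNA reverse-transcribed, PCR-amplified, 6-FAM-labelled and resolved by capillary electrophoresis; increase over DMSO baseline.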

Results filed as inconclusive are left out. Activity calls are given as the source filed them. The calls were made as follows, unless noted: active = hit-call score of the fitted dose curve at least 0.9, where 1 is the maximum; inactive = score below 0.9.

X-box-binding protein 1 (Homo sapiens), sequence (P17861 whole entry, looked up): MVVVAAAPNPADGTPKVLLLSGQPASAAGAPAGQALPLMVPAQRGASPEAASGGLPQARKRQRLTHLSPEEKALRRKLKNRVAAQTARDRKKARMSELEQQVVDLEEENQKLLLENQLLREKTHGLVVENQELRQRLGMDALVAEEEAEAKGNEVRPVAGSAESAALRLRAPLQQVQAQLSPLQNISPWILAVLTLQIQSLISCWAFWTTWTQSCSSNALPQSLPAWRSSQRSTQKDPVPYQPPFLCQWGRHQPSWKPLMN
Paired box protein Pax-6 (Homo sapiens), sequence (P26367 whole entry, looked up): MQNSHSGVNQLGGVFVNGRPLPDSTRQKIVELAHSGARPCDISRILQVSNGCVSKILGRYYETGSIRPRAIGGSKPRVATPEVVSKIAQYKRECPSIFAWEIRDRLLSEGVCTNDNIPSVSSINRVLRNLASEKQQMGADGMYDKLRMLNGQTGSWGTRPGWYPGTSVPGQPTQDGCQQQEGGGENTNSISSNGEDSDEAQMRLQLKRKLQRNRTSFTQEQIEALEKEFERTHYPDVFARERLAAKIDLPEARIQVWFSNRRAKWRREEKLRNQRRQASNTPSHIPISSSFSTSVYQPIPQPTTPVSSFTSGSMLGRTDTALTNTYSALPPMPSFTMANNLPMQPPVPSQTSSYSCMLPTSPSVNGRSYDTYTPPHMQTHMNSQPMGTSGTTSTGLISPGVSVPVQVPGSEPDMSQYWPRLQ
Signal transducer and activator of transcription 3 (Homo sapiens), sequence (P40763 whole entry, looked up, the tested form may be a part): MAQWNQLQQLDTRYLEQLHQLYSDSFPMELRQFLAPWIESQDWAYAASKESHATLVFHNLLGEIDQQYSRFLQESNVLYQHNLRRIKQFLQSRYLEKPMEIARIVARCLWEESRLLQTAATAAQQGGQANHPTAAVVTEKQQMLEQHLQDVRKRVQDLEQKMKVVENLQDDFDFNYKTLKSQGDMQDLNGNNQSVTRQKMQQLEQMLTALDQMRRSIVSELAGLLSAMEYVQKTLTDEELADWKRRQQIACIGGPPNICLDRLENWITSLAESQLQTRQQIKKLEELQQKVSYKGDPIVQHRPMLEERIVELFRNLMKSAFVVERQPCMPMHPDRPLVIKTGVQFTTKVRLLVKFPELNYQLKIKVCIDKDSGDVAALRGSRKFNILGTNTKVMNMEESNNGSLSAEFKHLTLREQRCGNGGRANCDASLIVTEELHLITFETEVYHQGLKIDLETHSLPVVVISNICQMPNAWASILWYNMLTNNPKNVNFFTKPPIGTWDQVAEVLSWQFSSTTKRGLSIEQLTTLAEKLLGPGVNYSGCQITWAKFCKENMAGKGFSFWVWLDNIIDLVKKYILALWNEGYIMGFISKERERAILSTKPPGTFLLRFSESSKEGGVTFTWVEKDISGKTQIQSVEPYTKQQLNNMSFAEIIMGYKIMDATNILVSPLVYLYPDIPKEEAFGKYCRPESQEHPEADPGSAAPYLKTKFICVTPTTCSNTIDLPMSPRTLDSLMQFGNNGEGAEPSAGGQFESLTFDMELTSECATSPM
Transcription factor Sp1 (Homo sapiens), sequence (P08047 whole entry, looked up, the tested form may be a part): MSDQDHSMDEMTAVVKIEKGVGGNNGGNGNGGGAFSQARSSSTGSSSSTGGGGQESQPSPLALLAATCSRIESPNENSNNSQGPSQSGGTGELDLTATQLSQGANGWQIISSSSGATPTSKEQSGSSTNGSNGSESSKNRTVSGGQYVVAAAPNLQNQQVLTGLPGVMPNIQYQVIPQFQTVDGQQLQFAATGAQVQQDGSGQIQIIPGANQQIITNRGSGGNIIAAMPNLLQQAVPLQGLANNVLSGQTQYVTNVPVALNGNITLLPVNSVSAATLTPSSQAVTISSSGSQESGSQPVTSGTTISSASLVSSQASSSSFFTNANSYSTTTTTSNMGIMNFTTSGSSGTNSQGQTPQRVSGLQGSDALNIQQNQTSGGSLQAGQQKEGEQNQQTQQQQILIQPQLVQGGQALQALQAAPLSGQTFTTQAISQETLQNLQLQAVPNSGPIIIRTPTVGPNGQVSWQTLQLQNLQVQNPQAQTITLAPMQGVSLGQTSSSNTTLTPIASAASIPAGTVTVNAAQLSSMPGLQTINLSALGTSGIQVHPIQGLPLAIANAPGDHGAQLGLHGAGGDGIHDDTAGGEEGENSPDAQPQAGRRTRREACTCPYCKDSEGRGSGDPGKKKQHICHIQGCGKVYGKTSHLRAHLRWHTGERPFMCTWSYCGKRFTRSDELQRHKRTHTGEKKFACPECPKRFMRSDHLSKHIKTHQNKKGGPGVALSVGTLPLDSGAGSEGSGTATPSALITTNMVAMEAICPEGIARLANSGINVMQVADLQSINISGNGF
Estrogen-related receptor gamma (Homo sapiens), sequence (P62508 whole entry, looked up, the tested form may be a part): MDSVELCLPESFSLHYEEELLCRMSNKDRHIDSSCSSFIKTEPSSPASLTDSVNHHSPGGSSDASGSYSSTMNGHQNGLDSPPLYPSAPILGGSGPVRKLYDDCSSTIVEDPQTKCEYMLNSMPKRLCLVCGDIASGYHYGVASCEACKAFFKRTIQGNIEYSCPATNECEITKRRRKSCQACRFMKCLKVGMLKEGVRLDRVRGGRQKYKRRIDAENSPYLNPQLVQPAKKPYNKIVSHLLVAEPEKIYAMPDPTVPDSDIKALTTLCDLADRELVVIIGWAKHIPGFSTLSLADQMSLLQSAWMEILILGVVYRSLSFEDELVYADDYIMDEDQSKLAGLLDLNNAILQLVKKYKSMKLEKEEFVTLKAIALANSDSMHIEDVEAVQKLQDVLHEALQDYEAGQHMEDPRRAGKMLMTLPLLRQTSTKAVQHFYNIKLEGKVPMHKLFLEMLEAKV
Estrogen receptor (Homo sapiens), sequence (P03372 whole entry, looked up, the tested form may be a part): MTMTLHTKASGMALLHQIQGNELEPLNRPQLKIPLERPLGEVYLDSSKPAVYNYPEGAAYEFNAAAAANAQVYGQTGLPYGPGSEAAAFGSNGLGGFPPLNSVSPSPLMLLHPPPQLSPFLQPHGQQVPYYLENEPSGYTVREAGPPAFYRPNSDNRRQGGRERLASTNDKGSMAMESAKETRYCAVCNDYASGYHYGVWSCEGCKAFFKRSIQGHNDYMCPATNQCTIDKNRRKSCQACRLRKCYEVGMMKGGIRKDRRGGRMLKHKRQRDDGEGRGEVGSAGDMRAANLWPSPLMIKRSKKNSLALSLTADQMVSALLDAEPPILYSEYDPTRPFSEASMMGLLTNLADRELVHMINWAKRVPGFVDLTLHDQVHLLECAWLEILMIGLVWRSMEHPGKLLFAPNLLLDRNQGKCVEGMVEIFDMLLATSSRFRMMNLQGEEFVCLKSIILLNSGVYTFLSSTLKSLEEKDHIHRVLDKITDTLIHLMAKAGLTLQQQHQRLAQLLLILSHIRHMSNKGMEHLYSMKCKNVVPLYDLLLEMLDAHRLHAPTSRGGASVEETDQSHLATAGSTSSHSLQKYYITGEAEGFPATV
Steroid hormone receptor ERR1 (Homo sapiens), sequence (P11474 whole entry, looked up, the tested form may be a part): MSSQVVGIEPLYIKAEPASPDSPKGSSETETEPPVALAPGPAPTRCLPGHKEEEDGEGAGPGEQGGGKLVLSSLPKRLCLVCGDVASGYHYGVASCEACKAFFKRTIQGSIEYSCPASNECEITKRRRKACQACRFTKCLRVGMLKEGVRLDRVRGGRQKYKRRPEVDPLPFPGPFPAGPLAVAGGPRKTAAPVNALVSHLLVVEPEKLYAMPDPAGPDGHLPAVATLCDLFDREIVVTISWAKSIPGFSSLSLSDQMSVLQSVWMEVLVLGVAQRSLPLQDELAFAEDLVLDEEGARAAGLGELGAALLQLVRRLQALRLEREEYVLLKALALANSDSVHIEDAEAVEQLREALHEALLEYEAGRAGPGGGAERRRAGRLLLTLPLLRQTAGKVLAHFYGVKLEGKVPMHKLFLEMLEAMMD
Nuclear receptor subfamily 1 group I member 3 (Homo sapiens), sequence (Q14994 whole entry, looked up, the tested form may be a part): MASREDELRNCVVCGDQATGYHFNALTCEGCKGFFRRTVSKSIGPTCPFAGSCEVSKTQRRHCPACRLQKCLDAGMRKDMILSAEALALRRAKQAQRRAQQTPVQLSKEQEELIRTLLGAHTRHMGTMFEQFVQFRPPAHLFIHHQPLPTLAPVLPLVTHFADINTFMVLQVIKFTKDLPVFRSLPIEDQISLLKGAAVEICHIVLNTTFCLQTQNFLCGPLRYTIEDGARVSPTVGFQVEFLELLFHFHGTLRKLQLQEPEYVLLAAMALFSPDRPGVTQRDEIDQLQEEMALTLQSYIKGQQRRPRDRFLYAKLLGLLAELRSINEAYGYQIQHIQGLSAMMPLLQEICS

On to `ClC1=C(Cl)[C@]2(Cl)[C@H]3[C@H]([C@@H]4C=C[C@H]3C4)[C@@]1(Cl)C2(Cl)Cl`, for which the call in [1], in test [3], in [5], in test [6], in [7] and in test [8] was inactive. Moreover, the compound was classed as inactive in test [9], in test [10], in [11], in test [12], in test [14] and in test [17]. Moreover, the concentration at half-maximal activity (AC50) in [2] is 2.06 µM (active); in test [4], 25.2 µM (active); in test [13], 11.7 µM (active); in [15], 11.5 µM (active); in test [16] it was 33.4 µM (active).
Consider `O=C(N[C@H](c1ccccc1)[C@@H]1CN2CCC1CC2)c1c(Cl)ccc(C(F)(F)F)c1Cl`, for which the result in test [1], in [3], in test [4], in [5], in [6] and in [8] was inactive. Further, the result in test [9], in test [10], in test [11], in test [12], in test [13] and in test [18] was inactive. For the same compound, the compound was classed as inactive in test [16] and in test [19]. The half-maximal activity concentration (AC50) was 0.458 µM (active) in test [2] and 5.4 µM (active) in test [7].
Consider `c1ccc(C2CO2)cc1` (stereo unspecified), for which the result in [1], in test [3], in test [4], in [5], in test [6] and in [7] was inactive. Also, the outcome in test [8], in test [9], in test [10], in test [11], in test [12] and in [13] was inactive. Also, the outcome in test [16] and in test [17] was inactive. For the same compound, in test [2], the AC50 was 34.8 µM (active).
In the case of `CCN(CC)CCO`, the compound was called inactive in test [1], in test [2], in test [3], in [4], in [5] and in test [6]. The outcome in [7], in [8], in [9], in test [10], in [11] and in [12] was inactive. The call in test [16] was inactive.

For orientation: AC50 means the midpoint of the concentration-response curve, whichever way the signal moves.
